Screening results (PubChem BioAssay)
CHOP inhibitor – inhibitors of CHOP induction in ER stress response; inhibition, % at 10 µM; 220,000 tested, 3.8% active; CHO-K1 CHOP-promoter luciferase, tunicamycin-induced, 15-18 h;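 active means compounds that reduced the stress-induced luciferase reporter signal by more than about 70% of percent inhibition, limit read from the data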
RAM inhibit – yeast RAM network inhibition; 190,000 tested, 1.8% active; inhibition, % at 50 µM; S. cerevisiae dse1pr::URA3 reporter, 5-FOA growth OD615, 2 d; analog-sensitive cbk1-as2 kinase mutant strain;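 active means inhibition above a set limit, 3 SD over mean compound inhibition, cut at about 8.4% in these data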;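 further: inhibition rescues growth on 5-FOA so higher OD means more RAM inhibition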
L major viab – Leishmania major promastigote growth inhibition; 200,000 tested, 9% active; Leishmania major promastigotes, resazurin fluorescence viability; inhibition, % at 10 µM; AID 1063; in the data active means inhibition above about 50%;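 further: promastigotes grown with compound for 44 hours at 28 °C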
WT yeast gro inh – growth inhibition of WT yeast, mitochondrial fusion screen | mitochondrial fusion phenotypic screen, WT strain | inhibition, % at 10 µM | 190,000 tested, 2.1% active | AID 1362; in the data active means inhibition above about 58%; tested in S. cerevisiae
Large screens that a line does not name were inactive. In the library only some 13% were active in any assay of this set; here they are far more common.

COc1cc2c(cc1NS(=O)(=O)N1CCCC1)oc1ccccc12	L major viab 100
Cc1ccc(NC(NC(=O)c2cccs2)C(Cl)(Cl)Cl)cc1C (configuration not stated)	CHOP inhibitor 80
O=C(Nc1cccc(C(F)(F)F)c1)C(=O)N1CCCCC1	none
O=C(OC1CCCCC1)c1ccc(NC(=O)C2CCCCC2)cc1	L major viab 87.2
CCOCCCNC(=O)CN1C(=O)/C(=C\c2ccc(C)cc2)Sc2ccccc21	none
CN(C)CCNC(=O)c1ccc(CS(=O)(=O)c2ccc(Br)cc2)o1	L major viab 77.4 (no result: CHOP inhibitor, RAM inhibit)
CCc1ccccc1NC(=O)CN(C)C(=O)CSc1nnc(Nc2ccc(C)cc2)s1	L major viab 72
O=C(O)c1cc2c(N3CCC(Cc4ccccc4)CC3)ncnc2s1	none
NC(=O)c1ccsc1NC(=O)CSc1nnc(Nc2ccccc2)s1	L major viab 57.5
CCCSC1=N/C(=C\c2ccc3c(c2)OCO3)C(=O)S1	RAM inhibit 10
c1ccc(-c2cn(-c3ccccc3)c3[n+]2CCCS3)cc1	none (no result: RAM inhibit, L major viab, WT yeast gro inh)
O=C(Nc1ccc(S(=O)(=O)NC2CCCCC2)cc1)c1ccc(Br)o1	CHOP inhibitor 83
Cn1c(=O)c2c(nc(-n3ccnc3)n2Cc2ccc(Cl)cc2Cl)n(C)c1=O	L major viab 83.7
COC(=O)CSc1nc(C)cc(C(F)(F)F)c1C#N	none
Cc1cc(C)cc(NC(=S)NC2CC3CCCC(C2)N3C2CCCC2)c1 (configuration not stated)	L major viab 53
CCOc1cc(/C=N/Nc2nc(-c3cccc(S(=O)(=O)N4CCCC4)c3)cs2)ccc1O	L major viab 93
Nc1nc(-c2ccccc2)nc2sc3c(c12)CCCC3	L major viab 60
COc1ccc(NS(=O)(=O)c2ccc3oc(Nc4ccc5c(c4)OCCO5)nc3c2)cc1	L major viab 93, WT yeast gro inh 73
COc1ccccc1OCC(O)Cn1c(=N)n(CCN2CCCCC2)c2ccccc21 (configuration not stated)	L major viab 65
CCOc1ccc(NS(=O)(=O)c2cc(OCC(N)=O)c(C)cc2Cl)cc1	none
Cc1nn(-c2ccccc2)c(N)c1C(O)(CC(=O)C(F)(F)F)C(F)(F)F (configuration not stated)	RAM inhibit 9.0
COc1ccccc1CNc1ncnc2nc[nH]c12	none
N#CC(C#N)=C(Nc1ccc(F)cc1)SCc1cccc(F)c1	CHOP inhibitor 85
COc1ccc(-c2cc(C(F)(F)F)nc(SCCC(=O)N3CCN4CCCC4C3)n2)cc1 (configuration not stated)	L major viab 55
CC1(C)CC(NCc2ccc3c(c2)OCO3)CCO1 (configuration not stated)	L major viab 84
CCN(CCCNC(=O)CN1C(=O)COc2ccccc21)c1ccccc1	none
O=C(COC(=O)c1ccc(Cl)c(S(=O)(=O)N2CCc3ccccc3C2)c1)Nc1ncc(Cl)cc1Cl	RAM inhibit 10, L major viab 81
CCOc1ccc2[nH]c3c(=O)n(CCc4ccc(OC)cc4)cnc3c2c1	none (no result: RAM inhibit, L major viab, WT yeast gro inh)
O=S(=O)(Nc1nc2ccccc2nc1N1CCN(c2ccccn2)CC1)c1ccc(Cl)cc1	L major viab 66
C(=N\Nc1ncnc2sc3c(c12)CCC3)/c1ccncc1	L major viab 66
COc1ccc(CN2CCN(Cc3csc(C(C)=O)c3)CC2CCO)c(C)c1C (configuration not stated)	L major viab 86
Cc1nonc1CC(=O)N1CCCC(C(=O)c2ccc(Cl)cc2)C1 (configuration not stated)	none
O=C1C2CCCCN2C(=O)N1CCCCN1CCN(c2ccc([N+](=O)[O-])cc2)CC1 (configuration not stated)	none
O=C(COC(=O)CCC(=O)c1cccs1)NC(=O)c1ccc(OC(F)F)cc1	none
C/C(=N/NC(=O)C(O)(c1ccccc1)c1ccccc1)c1ccc([N+](=O)[O-])o1	L major viab 96
O=C(NCC1CCCO1)c1cc(S(=O)(=O)N2CCCC2)c(Cl)cc1Cl (configuration not stated)	none
COc1ccc2ccccc2c1C(O)c1nccn1C (configuration not stated)	CHOP inhibitor 84
CCN(CC(=O)Nc1ccc([N+](=O)[O-])cc1OC)CC(=O)NC(C)(C)C	L major viab 71
Cc1cccc(-n2nc([N+](=O)[O-])c(=NCc3cccnc3)n2O)c1	L major viab 82
CC1(C)Cc2ccccc2-c2nnc(SCC(=O)N3CCN(c4ccccc4)CC3)n21	WT yeast gro inh 61
Cn1cnc(NCc2ccccc2)c1[N+](=O)[O-]	none (no result: RAM inhibit, L major viab, WT yeast gro inh)
CC(=O)Nc1ccc(NC(=O)C2CCCN2C(=O)Nc2ccc(F)c([N+](=O)[O-])c2)cc1 (configuration not stated)	none
CCC(C)(C)NC(=O)C(Sc1ccccc1)c1ccccc1 (configuration not stated)	none
O=C(CSc1nnc(-c2cccnc2)n1Cc1ccco1)Nc1nc(-c2ccc(F)cc2)cs1	L major viab 73
CC1CN(S(=O)(=O)c2cccc(C(=O)NN3CCN(C)CC3)c2)CC(C)O1 (configuration not stated)	none
COc1ccc(CC2(CO)CCN(C(C)COc3ccccc3)CC2)cc1 (configuration not stated)	L major viab 78.9
Cc1oc2cc(O)ccc2c(=O)c1-c1cnn(-c2ccccc2)c1	none
O=[N+]([O-])c1ccc(-c2ccc(S(=O)(=O)NCCN3CCCC3)cc2)cc1	L major viab 80
O=C(Nc1ccc2nc(-c3ccccc3)[nH]c2c1)c1ccco1	none
COc1cc2c(C(=O)N3CCN(C)CC3)c(C)n(-c3ccccc3)c2cc1Br	none
N/C(Cc1ccc([N+](=O)[O-])cc1)=N\OC(=O)c1ccc(Br)cc1	none
Cc1n[nH]c(=S)n1/N=C/c1ccc(OCc2ccc(Cl)cc2Cl)cc1	none
COC(=O)NCC(c1ccco1)N1CCN(c2ccc(OC)cc2)CC1 (configuration not stated)	none
COc1cc(OC)cc(C(=O)NNC(=O)c2ccccn2)c1	L major viab 93
N#C/C(=C/c1ccc(-c2ccc(S(N)(=O)=O)cc2)o1)C(=O)Nc1ccccc1	none
O=C(C[n+]1ccccc1)N/N=C/c1cccs1	none
O=C(NCc1cccnc1)c1ccc([N+](=O)[O-])o1	L major viab 94
Cc1ccccc1C(=O)N1CCN(c2ccc(NC(=O)c3ccco3)cc2Cl)CC1	L major viab 99
CCc1ccc(-c2cc(C(=O)NCc3ccccn3)c3ccccc3n2)cc1	L major viab 97
Nc1cc(-c2cccc(Br)c2)nn1Cc1ccccc1	none
Cc1nc(OCc2c(C)noc2C)c2ccccc2n1	none
Cc1cc2nc(-c3ccc(NC(=O)C(C)C)cc3)oc2cc1C	L major viab 90.2
CN(C)CCCOc1ccc2c(c1)Sc1ccccc1CC2=O	L major viab 100
